Data from PubChem BioAssay (NCATS).
Results filed as inconclusive are left out. A call without a number means that no potency is given here. The source made the active and inactive calls. Calls follow the shape of the dose curve; as a rule, active = well fitted inhibition curve with a large enough effect; inconclusive = small, poorly fitted or top-dose-only effect; inactive = no such curve, though single readings can be large or run the other way.

Each molecule was assayed against Endonuclease 4 (Escherichia coli (strain K12)) (UniProt P0A6C1) (assay: Counterscreen for APE1 Inhibitors: qHTS Validation Assay for Inhibitors of Endonuclease IV (AID 1708)). Details: E. coli endonuclease IV, DNA cleavage fluorescence; series mostly up to 57.1 µM.
Description: Assay Provider: David M. Wilson, III, National Institute on Aging, NIH
Screening Center PI: Austin, C.P.
Screening Center: NIH Chemical Genomics Center [NCGC]
Escherichia coli endonuclease IV (Endo IV) is the key member of the AP endonuclease superfamily that catalyzes the cleavage of damaged DNA backbone immediately 5' of an AP site. E. coli EndoIV has the same functional activities as human APE1 but has no sequence or structural homology to the human protein. Herein, we utilize E. coli EndoIV to counter screen compound libraries as part of a high-throughput campaign for APE1 inhibitor identification. A concentration-response screen of the LOPAC1280 collection was performed under experimental conditions identical to those used in the APE1 screen.
Inhibition of APE1 activity was screened by utilizing double-stranded short substrate containing tetrahydrofuran (THF) abasic site labeled with rhodamine-type fluorophore (TAMRA) at the 5'-end and with non-fluorescent Black Hole Quencher-2 (BHQ-2) at the opposing 3'-end. An increase in the fluorescence intensity due to incision of the abasic site by APE1 was used to measure the enzyme activity.
Buffer: 50 mM Tris-HCl (pH 7.5) containing 50mM NaCl, 2 mM MgCl2, 1 mM DTT and 0.01% Tween-20.
Buffer in columns 3 and 4 as negative control (no enzyme).
Substrate: 50 nM final concentration of TAMRA/BHQ-2 substrate dispensed throughout the plate.
Enzyme: 2 nM E. coli EndoIV final concentration in columns 1, 2, 5-48. Column 1 is neutral (100% activity).
Control: Pintool transfer of control inhibitor NSC-13755 to column 2 of all assay plates. Two-fold, 16 pt dilution in duplicate to produce final concentrations in the 5.75 uM - 0.175 nM range.
Three uL of enzyme were dispensed to 1536-well Greiner black solid bottom plates. Compounds (23 nL) were transferred via Kalypsys pintool. The plates were incubated for 15 min at room temperature, and then 1 uL of substrate solution was added to start the reaction. The plates were immediately transferred into ViewLux High-throughput CCD imager (Perkin-Elmer) in order to measure the reaction progress in kinetic mode (three reads every 60 seconds) using 525 nm excitation and 598 nm emission fluorescence protocol. The fluorescence intensity difference between the third and the first time points was used to compute reaction progress.
Potency is read from the fitted curve at half-maximal effect.

Structure (SMILES) | Potency
OC(CCN1CCCCC1)(c1ccccc1)C1CCCCC1 (stereo not given) | inactive
CCn1ccnc1CC1COc2ccccc2O1 (stereo not given) | inactive
COCCCC/C(=N\OCCN)c1ccc(C(F)(F)F)cc1 | inactive
CN/C(=C\[N+](=O)[O-])NCCSCc1ccc(CN(C)C)o1 | inactive
CN(C)CC[C@@H](c1ccc(Br)cc1)c1ccccn1 | inactive
CN(C)C/C=C(/c1ccc(Br)cc1)c1cccnc1 | inactive
NS(=O)(=O)c1cc2c(cc1Cl)NC(C1CC3C=CC1C3)NS2(=O)=O (stereo not given) | inactive
c1ccc2c(c1)CCCC2C1=NCCN1 (stereo not given) | inactive
CCCNC(C)C(=O)Nc1ccccc1C (stereo not given) | inactive
COc1ccc(CCN(C)CCCC(C#N)(c2cc(OC)c(OC)c(OC)c2)C(C)C)cc1OC (stereo not given) | inactive
COCCc1ccc(OCC(O)CNC(C)C)cc1 (stereo not given) | inactive
C[N+](C)(C)CCOC(N)=O | inactive
C[C@]12CCC(=O)C=C1CC[C@@H]1[C@@H]2CC[C@@]2(C)[C@H]1CC[C@]2(O)C(=O)CO | inactive
CN=C(NC#N)NCCSCc1nc[nH]c1C | inactive
CNC1(C)C2CCC(C2)C1(C)C (stereo not given) | inactive
CCn1nc(C(=O)O)c(=O)c2cc3c(cc21)OCO3 | inactive
COc1ccc(CN(CCN(C)C)c2ccccn2)cc1 | inactive
CN1CCN(CC(=O)N2c3ccccc3C(=O)Nc3cccnc32)CC1 | inactive
CN(C(=O)CCCOc1ccc2[nH]c(=O)ccc2c1)C1CCCCC1 | inactive
Cc1nnc(SCC2=C(C(=O)O)N3C(=O)[C@@H](NC(=O)Cn4cnnn4)[C@H]3SC2)s1 | inactive

Structure (SMILES) | Potency
NC(N)=N/N=C/c1c(Cl)cccc1Cl | inactive
CC(=O)[C@]1(O)Cc2c(O)c3c(c(O)c2[C@@H](O[C@H]2C[C@H](N)[C@H](O)[C@H](C)O2)C1)C(=O)c1ccccc1C3=O | 25.1 µM (active)
CC(=O)OC(C)C[N+](C)(C)C (stereo not given) | inactive
C[N+](C)(C)CCCCCCCCCC[N+](C)(C)C | inactive
COc1cc(Cc2cnc(N)nc2N)cc(OC)c1OC | inactive
CC(=O)Nc1nnc(S(N)(=O)=O)s1 | inactive
CC(C)NCC(O)c1cc(O)cc(O)c1 (stereo not given) | inactive
COc1ccc([C@@H]2Sc3ccccc3N(CCN(C)C)C(=O)[C@@H]2OC(C)=O)cc1 | inactive
Cc1ccc(/C(=C\CN2CCCC2)c2ccccn2)cc1 | inactive
Cc1cc(C)c(/C=C2\C(=O)Nc3ccccc32)[nH]1 | inactive
CC(C)NNC(=O)c1ccncc1 | inactive
C[C@]12C=CC(=O)C=C1CC[C@H]1[C@@H]3C[C@@H](O)[C@](O)(C(=O)CO)[C@@]3(C)C[C@H](O)[C@@]12F | inactive
O=C(CCCN1CCC(O)(c2cccc(C(F)(F)F)c2)CC1)c1ccc(F)cc1 | inactive
NCCCNCCSP(=O)(O)O | inactive
CC(=O)OCC1=C(C(=O)O)N2C(=O)[C@@H](NC(=O)Cc3cccs3)[C@H]2SC1 | inactive
NC(=O)N1c2ccccc2C=Cc2ccccc21 | inactive
CN(C)CCCN1c2ccccc2Sc2ccc(C(F)(F)F)cc21 | inactive
CCCN1C[C@H](CSC)C[C@@H]2c3cccc4[nH]cc(c34)C[C@H]21 | inactive
CN(C)CCCN1c2ccccc2Sc2ccccc21 | inactive
CCCCCN(CCCCC)C(=O)C(CCC(=O)O)NC(=O)c1ccc(Cl)c(Cl)c1 (stereo not given) | inactive
